We go through 7 molecules from PubChem BioAssay (EPA / NIEHS).

Experiment [1] in a line: IUF_NPC1b_proliferation_BrdU_72hr: Leibniz Research Institute for Environmental Medicine (IUF) 72-hour Neural Progenitor Cell Bromodeoxyuridine (BrdU) Proliferation Assay (NPC1b) (AID 2284207). The procedure, abridged: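 Neural progenitor spheres of human fetal origin are treated for three days; BrdU added for the last 16 h is quantified by luminescence ELISA, with DMSO as baseline and EGF/FGF omission as positive control.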

Experiment [2] can be described thus: IUF_NPC1a_proliferation_area_72hr: Leibniz Research Institute for Environmental Medicine (IUF) 72-hour Neural Progenitor Cell Proliferation Area Assay (NPC1a) (AID 2284208). A digest of the protocol: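 Spheres of 0.3 mm are plated singly in growth-factor medium and exposed from day 0. After three days at 37C and 5% CO2, sphere area is measured by phase contrast imaging, with activity referenced to DMSO.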

The nature of experiment [3]: IUF_NPC1_viability_72hr: Viability Assessment at 72 hours in the Leibniz Research Institute for Environmental Medicine (IUF) Neural Progenitor Cell Proliferation Assay (NPC1) (AID 2284209). A digest of the protocol:
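Spheres of primary human neural progenitors were plated singly in proliferation medium and treated for 72 h. Mitochondrial reduction of resazurin was then measured by fluorescence and analysed against DMSO controls.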

Experiment [4] in a line: CCTE_Mundy_HCI_Cortical_Synap_Neur_Matur_NeuriteSpotCountPerNeuriteLength: CCTE's Synaptogenesis and Neurite Maturation Assay in rat cortical cells for Neurite Spot Count per Neurite Length, Mundy Lab (AID 2284210). A digest of the protocol:
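Neurite-associated synapse density (synaptophysin puncta per unit neurite length) is measured by fluorescence high-content imaging in rat cortical cultures treated from DIV 7 and fixed at DIV 12, with DMSO as negative control.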

Experiment [5] can be described thus: CCTE_Mundy_HCI_Cortical_Synap_Neur_Matur_BPCount: CCTE's Synaptogenesis and Neurite Maturation Assay in rat cortical cells for Branch Point Count, Mundy Lab (AID 2284211). A digest of the protocol: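 HCI read-out of branch points from MAP2/synaptophysin/Hoechst immunofluorescence; rat cortical cultures, AraC DIV 5, dosing DIV 7, fixed DIV 12; fit in positive direction vs DMSO baseline.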

The nature of experiment [6]: CCTE_Mundy_HCI_Cortical_NOG_NeuriteCount: CCTE's Neurite Outgrowth Assay in rat cortical cells for Neurite Count, Mundy Lab (AID 2284212).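 Further: cells fixed about two days after chemical exposure began.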 A digest of the protocol: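 Rat cortical primary cells; compound added 2 h post-plating, 1/10 dilution of working solution. Anti-betaIII-tubulin/AF488 ICC; ArrayScan neurite count vs DMSO.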
Experiment [7] can be described thus: CCTE_Mundy_HCI_Cortical_Synap_Neur_Matur_NeuriteLength: CCTE's Synaptogenesis and Neurite Maturation Assay in rat cortical cells for Neurite Length, Mundy Lab (AID 2284214). A digest of the protocol: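 Cultures of rat primary cortical cells received chemical at DIV 7 and were fixed at DIV 12, after glial arrest with AraC at DIV 5. Neurite length was measured by automated imaging of MAP2 immunofluorescence.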

Experiment [8] in a line: CCTE_Mundy_HCI_Cortical_Synap_Neur_Matur_NeuriteSpotCountPerNeuron: CCTE's Synaptogenesis and Neurite Maturation Assay in rat cortical cells for Neurite Spot Count per Neuron Count, Mundy Lab (AID 2284215). A digest of the protocol: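 Rat cortical primary cultures; AraC DIV 5 to arrest glia; dosing + media change DIV 7; fixed DIV 12. Anti-MAP2/anti-synaptophysin, Hoechst nuclei; HCI puncta count per neuron, positive fitting direction vs DMSO.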

Experiment [9] in a line: CCTE_Mundy_HCI_Cortical_Synap_Neur_Matur_SynapseCount: CCTE's Synaptogenesis and Neurite Maturation Assay in rat cortical cells for Synapse Count, Mundy Lab (AID 2284218). The procedure, abridged:
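Cells were plated, allowed 2 hr to attach, treated with AraC at DIV 5, then exposed to chemicals from DIV 7 until DIV 12. After fixation and MAP2/synaptophysin immunolabelling, synapses per neuron were quantified by automated imaging against DMSO.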

Experiment [10] can be described thus: CCTE_Mundy_HCI_Cortical_Synap_Neur_Matur_CellBodySpotCount: CCTE's Synaptogenesis and Neurite Maturation Assay in rat cortical cells for Cell Body Spot Count, Mundy Lab (AID 2284223). A digest of the protocol:
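Rat cortical neurons; AraC @ DIV 5; dose + media change DIV 7; fix DIV 12; anti-MAP2/anti-synaptophysin IF, Hoechst; HCI count of soma synaptophysin puncta/neuron; DMSO = negative control.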

Experiment [11] is described as follows: CCTE_Mundy_HCI_hNP1_Pro_ResponderAvgInten: CCTE's Proliferation Assay in human neuroprogenitor cells, Mundy Lab (AID 2284224; active means hit-call score of the fitted dose curve at least 0.9, where 1 is the maximum;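 further: human neural progenitor cells hNP1 derived from WA09 embryonic stem cells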). A digest of the protocol:
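Human neuroprogenitors (hNP1, WA09 lineage) receive test chemical after 40 to 44 hours of attachment. A four-hour BrdU pulse begins twenty hours later, followed by fixation and high content imaging; signal is referenced to DMSO controls.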

Experiment [12] is described as follows: BSK_BT_PBMCCytotoxicity: PBMC Cytotoxicity Assessment in the BioMAP Diversity Plus: BT Assay (AID 2284225).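 Further: PBMC viability measured by Alamar Blue dye reduction fluorescence.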 The settings on record: primary human B cells with PBMC. The procedure, abridged:
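Viability by Alamar Blue reduction (6 h, ex/em 546/580 nm) after 90 h culture of SEB/TSST-1-activated PBMC (20 ng/mL each) given compound 1 h before activation. DMSO served as baseline for curve fitting.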

Read-out in experiment [13]: Secreted IgG (sIgG), gene 3500
The experiment can be described thus: BSK_BT_sIgG: BioMAP Diversity Plus: BT Assay for Secreted IgG (sIgG) Biomarker Activity (AID 2284226). The settings on record: primary human B cells with PBMC. The procedure, abridged: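 Cells (B cells with peripheral blood mononuclear cells) are dosed, cultured 24 h, then supernatant IgG is measured by ELISA. DMSO serves as negative control; curves are fitted for signal increase.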

Experiment [14] in a line: BSK_BT_Bcell_Proliferation: Viability Assessment in the BioMAP Diversity Plus: BT Assay for B cell Proliferation (AID 2284227). The note with it: primary human B cells with PBMC. The procedure, abridged: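 Human B cells co-cultured with PBMC were dosed with test chemicals and relative cell number was quantified by SRB staining at 72 h. Cells were fixed in 10% TCA, stained with 0.1% SRB and read at 560 nm. Activity was fitted in the positive direction against DMSO.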

Read-out in experiment [15]: Interleukin 6 (IL6), IL6 (gene 3569)
The experiment can be described thus: BSK_BT_xIL6: BioMAP Diversity Plus: BT Assay for Interleukin 6 (IL6) Biomarker Activity (AID 2284228). The settings on record: primary human B cells with PBMC. The procedure, abridged: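 B cells and peripheral blood mononuclear cells (human primary co-culture) were dosed with chemical, and after 24 h IL-6 released into the medium was measured by Luminex xMAP. Responses were analysed as gain of signal over DMSO control.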

Read-out in experiment [16]: Interleukin 17A (IL17A), IL17A (gene 3605)
The experiment can be described thus: BSK_BT_xIL17A: BioMAP Diversity Plus: BT Assay for Interleukin 17A (IL17A) Biomarker Activity (AID 2284229). The settings on record: primary human B cells with PBMC. The procedure, abridged: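 Secreted IL-17A was the measured endpoint, read by Luminex xMAP multiplex in supernatants of a human B cell/PBMC co-culture harvested 24 h after chemical dosing. Signal increase relative to DMSO defined activity.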

Experiment [17] can be described thus: CCTE_Mundy_HCI_hN2_NOG_NeuriteCount: CCTE's Neurite Outgrowth Assay in human hN2 cells for Neurite Count, Mundy Lab (AID 2284219; active means hit-call score of the fitted dose curve at least 0.9, where 1 is the maximum). A digest of the protocol:
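In this morphology assay, hNP1-derived neurons received test chemical 2 h post-plating and were fixed two days later in warm paraformaldehyde/sucrose containing Hoechst 33342. Neurites, labelled by rabbit anti-βIII-tubulin (1:800) and Alexa Fluor-488 (1:500), were counted automatically.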

Experiment [18] in a line: CCTE_Mundy_HCI_hN2_NOG_NeuriteLength: CCTE's Neurite Outgrowth Assay in human hN2 cells for Neurite Length, Mundy Lab (AID 2284220; active means hit-call score of the fitted dose curve at least 0.9, where 1 is the maximum). A digest of the protocol:
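Using βIII-tubulin immunofluorescence and Hoechst nuclear counterstain, this component quantifies neurite length in hNP1-derived neurons.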

Experiment [19] can be described thus: CCTE_Mundy_HCI_hN2_NOG_NeuronCount: CCTE's Neurite Outgrowth Assay in human hN2 cells for Neuron Count, Mundy Lab (AID 2284221; active means hit-call score of the fitted dose curve at least 0.9, where 1 is the maximum). A digest of the protocol:
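Read-out is the number of betaIII-tubulin-positive neurons imaged by automated high-content analysis, with DMSO as negative control.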

Values joined by “and” are separate entries in the source; they are usually repeats but may differ in a detail not shown here. Identical values can stand only once. Records with an inconclusive call do not appear. Where a structure was tested more than once in an assay, its records may differ in their call. Active and inactive are the calls of the source. How the source made its calls, unless noted: active means hit-call score of the fitted dose curve at least 0.9, where 1 is the maximum; inactive means score below 0.9.

In the case of `CCOP(=O)(NC(C)C)Oc1ccc(SC)c(C)c1` (stereo not given), the AC50 in experiment [1] was 27.9 µM (active). The result in [2], in experiment [3], in experiment [4], in [5], in experiment [6] and in experiment [7] was inactive. The call in experiment [8], in experiment [9], in experiment [10] and in experiment [11] was inactive.

For the molecule `CSC1=N[C@@](C)(c2ccccc2)C(=O)N1Nc1ccccc1`, the result in [1], in experiment [2], in [3], in experiment [4], in experiment [5] and in experiment [6] was inactive. The outcome in [7], in [8], in experiment [9], in experiment [10] and in [11] was inactive.

Take `CCCCSP(=O)(SCCCC)SCCCC`: the AC50 in experiment [1] was 87.2 µM (active); in experiment [4] it was 14 µM (active); in [5], 50 µM (active) and 14 µM (active); in experiment [6], 77.8 µM (active) and 49.9 µM (active); in experiment [7] it was 50 µM (active) and 14.2 µM (active); in experiment [8], 66.3 µM (active) and 12.9 µM (active). Further, the AC50 in experiment [9] was 73.5 µM (active) and 15.5 µM (active); in experiment [10], 22.9 µM (active); in [11], 50 µM (active) and 74.1 µM (active). Besides, the result in [2], in experiment [4] and in experiment [10] was inactive.

For the molecule `O=[N+]([O-])c1cc(C(F)(F)F)c(Cl)c([N+](=O)[O-])c1Nc1ncc(C(F)(F)F)cc1Cl`, the molecule was called inactive in [1]. Besides, the AC50 in experiment [2] is 7.56 µM (active); in experiment [3] it was 9.47 µM (active); in experiment [4] it was 1.06 µM (active); in [5], 934 nM (active); in experiment [6] it was 1.44 µM (active); in [7] it was 924 nM (active). Moreover, the AC50 was 940 nM (active) in experiment [8]; 1.06 µM (active) in experiment [9]; 1.9 µM (active) in [10]; 1.89 µM (active) in experiment [11]; 4.22 µM (active) in [12]; 0.282 µM (active) in experiment [13]. The AC50 was 2.57 µM (active) in [14], 3.72 µM (active) in experiment [15] and 0.73 µM (active) in experiment [16].

Regarding `CCOP(=S)(OCC)SCCSCC`, the molecule was classed as inactive in experiment [1], in experiment [2], in [3], in experiment [4], in [5] and in experiment [6]. Further, the molecule was called inactive in [7], in experiment [8], in experiment [9], in experiment [10] and in [11].

Consider `CC1=NNC(=O)N(/N=C/c2cccnc2)C1`, for which the outcome in [1], in experiment [2], in [3], in [4], in [5] and in experiment [6] was inactive. For the same molecule, the result in experiment [7], in experiment [8], in experiment [9] and in experiment [10] was inactive.

For the molecule `CCCSP(=O)(OCC)SCCC`, the call in experiment [1], in experiment [2], in experiment [3], in [4], in experiment [5] and in experiment [6] was inactive. The outcome in [7], in experiment [8], in experiment [9], in [17], in experiment [18] and in [19] was inactive. Moreover, the molecule was classed as inactive in experiment [10] and in experiment [11].

For orientation: AC50 means the concentration at which the activity in the assay is half-maximal.
